This is a sample that favours compounds with a hit; in the whole collection about 1.4% have one here.
BCLXL inh – inhibitors of human Bcl-xL; Q07817; GST-Bcl-xL / FITC-Bim BH3 peptide fluorescence polarization; inhibition, % at 10.9 µM; 320,000 compounds, 0.7% hits;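 active = inhibition above the mean of all tested compounds plus 3 SD, cutoff set per campaign, cut at about 30% in these data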;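 note: 0% = DMSO wells and 100% = unlabeled Bim-BH3 peptide competitor; inhibitors lower millipolarization by displacing the labeled peptide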
GLD-1 RNA inh – GLD-1-TGE RNA interaction inhibition (C. elegans). Q17339. purified GLD-1 + fluorescein TGE RNA, fluorescence polarization. inhibition, % at 5.96 µM. 320,000 compounds, 0.44% hits. AID 2280;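 active = percent inhibition above a per-plate cutoff, the plate mean of test compounds plus 3 SD, cut at about 30% in these data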;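 note: 0% = DMSO wells with GLD-1 and probe and 100% = wells lacking GLD-1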
Target sequence (Q17339 whole entry, looked up): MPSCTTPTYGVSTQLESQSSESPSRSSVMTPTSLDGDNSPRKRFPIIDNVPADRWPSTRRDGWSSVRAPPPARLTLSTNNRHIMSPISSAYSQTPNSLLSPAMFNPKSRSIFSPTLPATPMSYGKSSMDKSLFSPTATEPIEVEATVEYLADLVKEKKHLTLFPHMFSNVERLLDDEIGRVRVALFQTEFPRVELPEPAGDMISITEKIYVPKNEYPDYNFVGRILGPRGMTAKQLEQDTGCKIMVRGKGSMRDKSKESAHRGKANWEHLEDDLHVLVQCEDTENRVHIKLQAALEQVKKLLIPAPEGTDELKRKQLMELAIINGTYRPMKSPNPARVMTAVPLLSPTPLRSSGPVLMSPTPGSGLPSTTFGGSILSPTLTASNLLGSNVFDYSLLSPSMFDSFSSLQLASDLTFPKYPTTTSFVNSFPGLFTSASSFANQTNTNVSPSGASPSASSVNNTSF
EBV gp42 block – EBV gp42 inhibition; Q1HVG2; Fluorescence polarization binding assay, mP read-out; inhibition, % (tested at 21.74 µM); 220,000 compounds, 0.42% hits; in the data active = inhibition above about 50%
MEX-5 binding – C. elegans MEX-5 TCR-2 RNA binding activity; Q9XUB2; MEX-5/FITC-TCR2 RNA binding, fluorescence polarization; active compounds read low; activity score (negative = inhibition of binding), % at 10 µM; 300,000 compounds, 0.38% hits;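 active = inhibition past about -25% in most replicates, and total fluorescence under double the plate's negative control median, limit read from the data; inconclusive = replicates evenly split on the limit, or fluorescence at least double controls; inactive = too little inhibition in most replicates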;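 note: 0% = DMSO and -100% = 5 µM competing unlabeled TCR2 RNA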
MCL1-BIM inh – MCL1-BIM-BH3 interaction inhibition (human). Q07820. GST-MCL1 / FITC-Bim-BH3 fluorescence polarization. inhibition, % at 10.9 µM. 320,000 compounds, 0.68% hits. AID 2057;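 active = inhibition above the mean inhibition of all tested compounds plus 3 SD, set per campaign, cut at about 40% in these data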;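 note: 0% = DMSO wells and 100% = unlabeled Bim-BH3 peptide control; higher means more loss of mP so more displacement of Bim peptide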
eLon inh – inhibitors of E. coli Lon protease; P0A9M0; purified E. coli Lon protease, fluorescence polarization; inhibition, % at 7.94 µM; 360,000 compounds, 0.42% hits; AID 602123; in the data active = inhibition above about 13%, passing the limit was not always enough;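 note: 0% = enzyme with probe and DMSO and 100% = no enzyme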
BCLXL inh confirm – counter-screen for MCL1 inhibitors: confirmation of human Bcl-xL inhibitors. shares compounds with MCL1-BIM inh. AID 2166. 1,700 compounds, 54% hits. inhibition, % at 10.9 µM. GST-Bcl-xL / FITC-Bim BH3 peptide FP binding;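 active = inhibition above a cutoff equal to the mean inhibition of all tested compounds plus 3 SD, cut at about 30% in these data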;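 note: 0% = DMSO wells and 100% = unlabeled Bim BH3 control peptide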
MCL1 inh confirm – MCL1-BIM-BH3 interaction inhibition, confirmation | inhibition, % at 10.9 µM | 1,700 compounds, 61% hits | shares compounds with MCL1-BIM inh | GST-MCL1 / FITC-Bim-BH3 fluorescence polarization;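 active = inhibition above the average of all tested compounds plus 3 SD, cut at about 40% in these data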;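 note: 0% = DMSO wells and 100% = unlabeled Bim-BH3 control peptide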
GLD-1 TGE cf – confirmation of C. elegans GLD-1 TGE RNA binding inhibitors. shares compounds with GLD-1 RNA inh. inhibition, % at 5.96 µM. 550 compounds, 10% hits. GLD-1/FL-TGE RNA fluorescence polarization, biochemical;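 active = average inhibition across triplicates above the hit cutoff set in the primary screen, cut at about 32% in these data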;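 note: 0% = GLD-1 with RNA probe and DMSO and 100% = wells lacking GLD-1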
The depositor's hits bear a star; u = inconclusive; x = no result shown; + = active, no number.

SMILES | BCLXL inh | GLD-1 RNA inh | EBV gp42 block | MEX-5 binding | MCL1-BIM inh | eLon inh | BCLXL inh confirm | MCL1 inh confirm | GLD-1 TGE cf
COCCNC(=S)NN(c1ccccc1)c1ccccc1 | -2 | 5 | -1 | -2 | 1 | 2 | x | x | x
CC(=O)Oc1ccc2c(=O)c(Oc3ccccc3)coc2c1OC(C)=O | 15 | -2 | -11 | -2 | 50* | 2 | 20 | 40 | x
COc1cc2c(cc1OC)CN(c1ccc(-c3ccccc3OC)nn1)CC2 | 54* | -16 | -5 | -3 | 65* | 11 | 22 | 17 | x
COc1ccccc1C1C2=C(CCCC2=O)N(CC(=O)O)C2=C1C(=O)CCC2 | 48* | 58* | x | -4 | 47* | 2 | 9 | 12 | -1
c1cc(-c2nnc3n2CCCCC3)ccn1 | -5 | -6 | -2 | 2 | 84* | -10 | 10 | 10 | x
CCOc1ccc(C(=O)CSc2nnc3ccccn23)cc1 | -2 | 7 | -2 | 1 | -6 | -1 | x | x | x
CCCCN(C(=O)CSCC(=O)Nc1ccc(C)cc1)c1c(N)n(CCCC)c(=O)[nH]c1=O | 10 | 7 | x | -7 | 7 | -6 | x | x | x
Clc1cccc(C2Nc3cccc4cccc(c34)N2)c1 | 27 | 32* | x | -4 | 46* | -1 | 25 | 41* | 1
CCOC(=O)C(=C1Nc2ccccc2N1)n1c(-c2cnccn2)nc2ccccc21 | x | x | x | x | x | -6 | x | x | x
CN(C)/C=C1\SC(=S)N(c2ccc(Br)cc2)C1=O | 131* | 73* | 10 | -5 | 176* | -10 | + | + | 32*
CC(=O)Nc1nc2n(n1)C(c1ccccc1)C=C(c1ccccc1)N2 (centres undefined) | 57* | 47* | 32 | -1 | 53* | 31* | 57* | 80* | -2
COc1ccccc1CNCC(=O)Nc1ccc(N(C)C)cc1 | 71* | 50* | x | -5 | 86* | 3 | 61* | 61* | -2
Cc1c(NC=C(C#N)C#N)c(=O)n(-c2ccccc2)n1C | 86* | 35* | -6 | 0 | 75* | 5 | 11 | 19 | 1
CCC(=O)OCCNc1cc(Sc2nc3ccccc3s2)c2nonc2c1[N+](=O)[O-] | 62* | 38* | 33 | -4 | 60* | -10 | 56* | 72* | 25
COC(=O)c1ccc(-c2nc(CN3CCCN(C(=O)c4ccco4)CC3)c(C)o2)cc1 | 2 | 6 | x | -4 | 1 | 2 | x | x | x
CN(C(=O)CCNC(=O)N1CC(=O)Nc2ccccc21)C1CCCCC1 | 2 | 6 | x | 0 | 6 | -10 | x | x | x
Cc1oc2cc(O)ccc2c(=O)c1-c1ccccc1 | 6 | 5 | -12 | -2 | 9 | 0 | x | x | x
Cc1nn(C)cc1S(=O)(=O)Nc1ccc(F)c(F)c1 | 2 | 4 | x | 2 | 13 | 1 | x | x | x
CCOC(=O)Cn1c(=O)c(-c2cc(Br)ccc2N)nc2ccccc21 | 70* | 37* | 60* | -38* | 82* | 4 | 108* | 132* | 50*
CCn1c(SCC(=O)Nc2ccc(F)cc2)nnc1C1CC1 | 3 | -3 | x | -2 | 3 | 2 | x | x | x
CCCn1c(C)nc2c(c1=O)c1nc3ccccc3nc1n2CCC1=CCCCC1 | 21 | 10 | -18 | -4 | 16 | -6 | x | x | x
Cn1c(NCCc2ccccc2)cc(=O)n(C)c1=O | 3 | 6 | 2 | 0 | 1 | -1 | x | x | x
O=c1oc(/C=C/c2ccccc2)nc2sc3c(c12)CCC3 | 7 | 10 | -91 | -11 | 0 | -8 | x | x | x
